Records with an inconclusive call do not appear. The source made the active and inactive calls. Unless noted, calls come from the whole dose curve.
Tests used:
[1] = Nuclear factor erythroid 2-related factor 2/antioxidant responsive element (Nrf2/ARE) small molecule agonists: qHTS cell viability counter screen in human keratinocytes (AID 1919968; active = well fitted curve in the direction sought with a large enough effect in the repeat runs; an effect the other way counts as inactive or inconclusive; note: nearly all actives have a fitted effect of over 55% in size)
Summary of the method: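 After a 5 h attachment period, ARE-reporter keratinocytes were dosed with compounds in DMSO and then cultured 23 h at 37 C. Cell viability came from CellTiter-Fluor signal read after a further 1 h.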

[2] = Nuclear factor erythroid 2-related factor 2/antioxidant responsive element (Nrf2/ARE) small molecule agonists: luciferase reporter gene qHTS assay in human keratinocytes (AID 1919969); note: nearly all actives have a fitted effect of over 35% in size
[3] = target: Gonadotropin-releasing hormone receptor (Homo sapiens) (UniProt P30968); test: Human gonadotropin-releasing hormone receptor (GnRHR) small molecule agonists, calcium flux assay in GnRHR-HEK293 cells (AID 1920063); note: nearly all actives have a fitted effect of over 35% in size
Summary of the method: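 We seeded human GnRHR-expressing HEK293 cells for 18 hours, loaded them with calcium dye for an hour at 37 C, added test compounds, and recorded fluorescence intensity kinetically for three minutes.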

[4] = target: KiSS-1 receptor (Homo sapiens) (UniProt Q969F8); test: Human kisspeptin (KISS1R) small molecule agonists, calcium flux assay in KISS1R-HEK293 cells (AID 1920064; active = well fitted curve in the direction sought with a large enough effect in the repeat runs; an effect the other way counts as inactive or inconclusive)
Summary of the method: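 Kinetic calcium assay, 1 s sampling over 3 min at Ex/Em 480/540, in HEK293 cells engineered with human KISS1R; compounds delivered in DMSO after 1 h dye loading.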

[5] = G protein-coupled receptor (GPCR) small molecule agonists, calcium flux assay: HEK293 wild type cell line counter screen (AID 1920065)
Summary of the method: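 Calcium-sensitive dye, loaded 1 h at 37 C into cells cultured 18 h, reports compound-evoked calcium release as fluorescence (Ex/Em 480/540), measured over 3 min. Agonist mode; 15-point titrations, triplicate.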

[6] = p53 small molecule agonists, cell-based qHTS assay with human liver microsomes (AID 1963577)
Summary of the method: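 Compounds act here after metabolic activation: human liver microsomes and NADPH, both at 0.5 mg/mL final, were co-added to p53RE-bla cells. Incubation ran 16 h at 37 C, followed by LiveBLAzer detection.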

[7] = p53 small molecule agonists, cell-based qHTS assay with rat liver microsomes (AID 1963578)
Summary of the method: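 Read-out is beta-lactamase reporter fluorescence (LiveBLAzer, 2 h, room temperature, dark) in p53RE-bla cells treated 16 h at 37 C with compound, rat liver microsomes and NADPH, both 0.5 mg/mL final.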

[8] = p53 small molecule agonists, cell-based qHTS assay with human liver microsomes: qHTS cell viability counter screen (AID 1963579); note: nearly all actives have a fitted effect of over 45% in size
Summary of the method: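 Cells carrying the p53 response-element beta-lactamase reporter are treated for 16 h at 37 C with test compounds in the presence of human liver microsomes and NADPH (both 0.5 mg/mL final); ATP-based CellTiter-Glo luminescence then reports viability.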

[9] = target: 5-hydroxytryptamine receptor 2A (Homo sapiens) (UniProt P28223); test: 5-hydroxytryptamine receptor 2A (HTR2A) small molecule antagonists, cell-based qHTS assay (AID 1963586); note: nearly all actives have a fitted effect of over 45% in size
Summary of the method: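 Antagonist-mode intracellular calcium assay: DOI (4 nM) added after 5 min compound pre-incubation at room temperature to dye-loaded HTR2A-CHO cells. Fluorescence followed for 3 min, sampled every second.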

[10] = target: 5-hydroxytryptamine receptor 2A (Homo sapiens) (UniProt P28223); test: 5-hydroxytryptamine receptor 2A (HTR2A) small molecule agonists, cell-based qHTS assay (AID 1963587); note: nearly all actives have a fitted effect of over 30% in size
Summary of the method: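 Kinetic calcium-flux fluorescence (2 min, 1 sec intervals) after compound addition in agonist mode. HTR2A-CHO cells were cultured 18 h, then dye-loaded 1 h at 37 C.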

[11] = target: Muscarinic acetylcholine receptor M1 (Homo sapiens) (UniProt P11229); test: Cholinergic receptor muscarinic 1 (CHRM1) small molecule antagonists, cell-based qHTS assay (AID 1963588); note: nearly all actives have a fitted effect of over 40% in size
Summary of the method: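 CHRM1-CHO calcium-flux assay, antagonist mode. Cells were seeded 18 h, dye-loaded 1 h at 37 C and given compound for 5 min at RT, then acetylcholine was added at 50nM. FDSS fluorescence was read 3 min; 15 concentrations, three runs.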

[12] = target: Muscarinic acetylcholine receptor M1 (Homo sapiens) (UniProt P11229); test: Cholinergic receptor muscarinic 1 (CHRM1) small molecule agonists, cell-based qHTS assay (AID 1963589); note: nearly all actives have a fitted effect of over 35% in size
Summary of the method: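 Measures agonist-induced intracellular calcium rise. Stable human CHRM1 CHO line, 1 h dye load at 37 C, compounds from DMSO, kinetic fluorescence read.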

[13] = cAMP Responsive Elements (CRE) small molecule agonists, cell-based qHTS assay (AID 1963590)
Summary of the method: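 A CRE-responsive beta-lactamase reporter in HEK 293T cells was used. Treatment ran 3 h at 37 C; detection used LiveBLAzer B/G FRET substrate for 2 h at room temperature.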

[14] = cAMP Responsive Elements (CRE) small molecule antagonists, cell-based qHTS assay (AID 1963591; active = well fitted inhibition curve with a large enough effect in the signal ratio in the repeat runs, not every such curve was filed as active; the % refers to the signal ratio)
Summary of the method: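 HEK293T cells carrying a CRE-driven beta-lactamase reporter receive compound and NKH477 (0.25 uM final) for 3 h. Fluorescence from LiveBLAzer B/G FRET substrate is read after 2 h at room temperature.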

[15] = target: D(2) dopamine receptor (Homo sapiens) (UniProt P14416); test: Dopamine D2 receptor (DRD2) small molecule agonists, cell-based qHTS assay (AID 1963594); note: nearly all actives have a fitted effect of over 35% in size
Summary of the method: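 cAMP accumulation in DRD2-HEK293 cells measured by HTRF after 1 h detection; compounds added 10 min before NKH477 (200nM […]) forskolin-analogue stimulation, 30 min at room temperature, with Ro20-1724 present at 0.1 mM final.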

[16] = target: D(2) dopamine receptor (Homo sapiens) (UniProt P14416); test: Dopamine D2 receptor (DRD2) small molecule antagonists, cell-based qHTS assay (AID 1963595; active = well fitted inhibition curve with a large enough effect in the signal ratio in the repeat runs, with a control signal flat; the % refers to the signal ratio)
Summary of the method: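 Antagonism was scored as restored cAMP in HEK293-DRD2 cells. These cells were stimulated with 200 nM NKH477 and 12 nM quinpirole for 30 min at room temperature, in the presence of 0.1 mM Ro20-1724.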

[17] = p53 small molecule agonists, cell-based qHTS assay (AID 1963582; active = well fitted activation curve with a large enough effect in the signal ratio in the repeat runs, not every such curve was filed as active; the % refers to the signal ratio)
Summary of the method: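 In this cell-based concentration-response screen, a p53 response element drives beta-lactamase; cells received DMSO-borne compounds after 5 h culture and were incubated a further 16 h before FRET substrate development.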

[18] = target: Beta-2 adrenergic receptor (Homo sapiens) (UniProt P07550); test: Adrenergic beta2 receptor (ADRB2) small molecule antagonists, cell-based qHTS assay (AID 1963592); note: series mostly up to about 92 µM; nearly all actives have a fitted effect of over 50% in size
Summary of the method: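 Cells (CHO, stable ADRB2 overexpression) incubated 18-20hr at 37C; compounds added from DMSO; agonist mix (1nM isoproterenol, 100uM IBMX, 25uM Ro-20-1724) added; 0.5hr RT; d2-cAMP and anti-cAMP-cryptate added; 1hr RT; 665/615 nm read.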

[19] = target: Beta-2 adrenergic receptor (Homo sapiens) (UniProt P07550); test: Adrenergic beta2 receptor (ADRB2) small molecule agonists, cell-based qHTS assay (AID 1963593);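 note: CHO cells stably overexpressing human ADRB2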
Summary of the method: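 CHO cells stably over-expressing ADRB2 were plated overnight at 37C, then dosed with compounds plus a stimulation mix containing 100uM IBMX and 25uM Ro-20-1724 for 0.5hr at room temperature. cAMP was measured by HTRF competition, 1hr.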

Measured: Potency

Muscarinic acetylcholine receptor M1 (Homo sapiens), sequence (P11229 whole entry, looked up): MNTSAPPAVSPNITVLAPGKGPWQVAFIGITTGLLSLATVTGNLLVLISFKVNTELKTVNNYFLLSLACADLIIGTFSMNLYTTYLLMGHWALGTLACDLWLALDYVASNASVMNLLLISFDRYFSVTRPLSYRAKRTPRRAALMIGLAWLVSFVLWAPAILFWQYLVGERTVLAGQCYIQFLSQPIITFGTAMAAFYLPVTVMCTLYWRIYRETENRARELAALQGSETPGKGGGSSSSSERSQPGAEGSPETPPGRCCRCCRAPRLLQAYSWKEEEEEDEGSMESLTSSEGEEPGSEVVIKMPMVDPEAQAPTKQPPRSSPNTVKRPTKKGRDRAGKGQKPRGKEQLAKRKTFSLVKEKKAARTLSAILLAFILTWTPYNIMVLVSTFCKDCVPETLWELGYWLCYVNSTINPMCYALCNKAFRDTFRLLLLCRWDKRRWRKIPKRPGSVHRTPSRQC
KiSS-1 receptor (Homo sapiens), sequence (Q969F8 whole entry, looked up): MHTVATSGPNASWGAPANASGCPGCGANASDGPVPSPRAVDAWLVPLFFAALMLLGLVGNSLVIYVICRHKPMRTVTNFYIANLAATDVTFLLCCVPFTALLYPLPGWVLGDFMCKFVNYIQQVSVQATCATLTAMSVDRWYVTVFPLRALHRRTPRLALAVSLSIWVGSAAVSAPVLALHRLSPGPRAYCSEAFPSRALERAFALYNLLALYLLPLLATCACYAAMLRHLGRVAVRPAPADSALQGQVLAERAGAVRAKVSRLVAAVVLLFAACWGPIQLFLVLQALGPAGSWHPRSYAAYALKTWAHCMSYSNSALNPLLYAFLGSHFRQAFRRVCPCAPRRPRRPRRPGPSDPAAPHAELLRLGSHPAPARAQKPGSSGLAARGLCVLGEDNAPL
Beta-2 adrenergic receptor (Homo sapiens), sequence (P07550 whole entry, looked up): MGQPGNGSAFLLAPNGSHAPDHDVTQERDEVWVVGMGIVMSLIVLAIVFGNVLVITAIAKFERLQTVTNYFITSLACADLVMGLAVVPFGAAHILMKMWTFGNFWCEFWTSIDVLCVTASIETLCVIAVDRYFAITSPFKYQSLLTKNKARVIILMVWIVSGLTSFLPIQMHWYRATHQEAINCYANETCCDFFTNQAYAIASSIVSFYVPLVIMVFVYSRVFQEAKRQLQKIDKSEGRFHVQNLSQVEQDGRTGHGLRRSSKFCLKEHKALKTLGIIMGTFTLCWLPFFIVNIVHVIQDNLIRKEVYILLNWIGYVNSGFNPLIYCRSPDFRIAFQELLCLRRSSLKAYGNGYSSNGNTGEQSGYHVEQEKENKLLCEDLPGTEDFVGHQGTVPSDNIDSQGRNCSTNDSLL
Gonadotropin-releasing hormone receptor (Homo sapiens), sequence (P30968 whole entry, looked up): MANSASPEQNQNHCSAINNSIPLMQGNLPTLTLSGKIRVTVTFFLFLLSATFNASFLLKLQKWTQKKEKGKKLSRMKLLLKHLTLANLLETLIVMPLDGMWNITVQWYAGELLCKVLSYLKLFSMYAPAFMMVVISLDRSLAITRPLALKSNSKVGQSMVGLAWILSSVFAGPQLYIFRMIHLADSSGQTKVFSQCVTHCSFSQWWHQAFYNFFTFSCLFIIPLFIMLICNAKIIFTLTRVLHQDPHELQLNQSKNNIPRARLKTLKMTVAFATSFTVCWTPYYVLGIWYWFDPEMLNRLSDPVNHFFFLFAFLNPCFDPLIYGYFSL
5-hydroxytryptamine receptor 2A (Homo sapiens), sequence (P28223 whole entry, looked up): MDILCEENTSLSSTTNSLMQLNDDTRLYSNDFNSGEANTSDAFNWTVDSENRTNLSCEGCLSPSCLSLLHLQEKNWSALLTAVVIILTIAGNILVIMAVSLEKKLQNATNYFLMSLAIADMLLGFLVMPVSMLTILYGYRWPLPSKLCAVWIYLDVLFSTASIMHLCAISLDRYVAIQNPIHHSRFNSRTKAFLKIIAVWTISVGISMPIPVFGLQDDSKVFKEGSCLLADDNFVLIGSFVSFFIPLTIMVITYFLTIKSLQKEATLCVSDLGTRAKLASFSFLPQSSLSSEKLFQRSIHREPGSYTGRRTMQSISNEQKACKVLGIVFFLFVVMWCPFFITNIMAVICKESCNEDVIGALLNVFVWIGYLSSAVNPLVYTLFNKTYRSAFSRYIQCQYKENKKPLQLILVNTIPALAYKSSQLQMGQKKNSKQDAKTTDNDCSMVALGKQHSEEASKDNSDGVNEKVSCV
D(2) dopamine receptor (Homo sapiens), sequence (P14416 whole entry, looked up): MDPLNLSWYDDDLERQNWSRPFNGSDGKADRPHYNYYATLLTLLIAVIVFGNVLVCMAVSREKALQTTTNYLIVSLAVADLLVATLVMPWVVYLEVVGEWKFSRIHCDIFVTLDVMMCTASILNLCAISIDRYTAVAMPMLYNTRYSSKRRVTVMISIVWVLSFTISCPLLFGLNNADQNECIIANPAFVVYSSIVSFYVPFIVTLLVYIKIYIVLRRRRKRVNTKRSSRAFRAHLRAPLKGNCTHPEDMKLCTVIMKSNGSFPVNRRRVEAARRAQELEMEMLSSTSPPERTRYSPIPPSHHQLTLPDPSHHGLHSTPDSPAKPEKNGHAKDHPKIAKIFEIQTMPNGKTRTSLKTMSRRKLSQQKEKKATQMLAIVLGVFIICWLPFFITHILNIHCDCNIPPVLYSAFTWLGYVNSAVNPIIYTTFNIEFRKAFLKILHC

O=S(=O)(Cl)c1c(Cl)cccc1Cl
not listed: [17] | [18] | [19]
inactive: all other assays above

Cc1ccc(N(CC2=NCCN2)c2cccc(O)c2)cc1
not listed: [9] | [10] | [11] | [12] | [16]
inactive: all other assays above

CCCC(=O)OC(=O)CCC
not listed: [12] | [13]
inactive: all other assays above

— PubChem BioAssay (Tox21)
